Calls of active or inactive are those of the source. Unless noted, the rule behind the calls is not given here.
Experiments:
[1] = compounds binding Alexa647 anti-His antibody – biochemical, small-molecule microarray, 635 nm fluorescence, artefact control for SMM control protein annotation, primary screen (AID 1128); details: higher = more signal;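 note: score merges feature fluorescence with signal-to-noise for each printed compound spot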
[2] = tested on: Human papillomavirus type 1a E7 protein (residues 1-88); assay: HPV1a E7 small-molecule binders, primary screen, biochemical, small-molecule microarray, residues 1-88, 635 nm (AID 1129); details: small-molecule microarray binding, fluorescence 635 nm; higher = more signal
[3] = target: Focal adhesion kinase 1 (Homo sapiens) (UniProt Q05397); assay: PTK2 protein binding on printed compound slides – biochemical, small-molecule microarray, 635/667 nm fluorescence, BSA, DTT, primary screen (AID 1130); details: 635 nm fluorescence, higher = more signal;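 note: composite of spot emission at 667 nm and signal to noise over triplicate slides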
Focal adhesion kinase 1 (Homo sapiens), sequence (Q05397 whole entry, looked up): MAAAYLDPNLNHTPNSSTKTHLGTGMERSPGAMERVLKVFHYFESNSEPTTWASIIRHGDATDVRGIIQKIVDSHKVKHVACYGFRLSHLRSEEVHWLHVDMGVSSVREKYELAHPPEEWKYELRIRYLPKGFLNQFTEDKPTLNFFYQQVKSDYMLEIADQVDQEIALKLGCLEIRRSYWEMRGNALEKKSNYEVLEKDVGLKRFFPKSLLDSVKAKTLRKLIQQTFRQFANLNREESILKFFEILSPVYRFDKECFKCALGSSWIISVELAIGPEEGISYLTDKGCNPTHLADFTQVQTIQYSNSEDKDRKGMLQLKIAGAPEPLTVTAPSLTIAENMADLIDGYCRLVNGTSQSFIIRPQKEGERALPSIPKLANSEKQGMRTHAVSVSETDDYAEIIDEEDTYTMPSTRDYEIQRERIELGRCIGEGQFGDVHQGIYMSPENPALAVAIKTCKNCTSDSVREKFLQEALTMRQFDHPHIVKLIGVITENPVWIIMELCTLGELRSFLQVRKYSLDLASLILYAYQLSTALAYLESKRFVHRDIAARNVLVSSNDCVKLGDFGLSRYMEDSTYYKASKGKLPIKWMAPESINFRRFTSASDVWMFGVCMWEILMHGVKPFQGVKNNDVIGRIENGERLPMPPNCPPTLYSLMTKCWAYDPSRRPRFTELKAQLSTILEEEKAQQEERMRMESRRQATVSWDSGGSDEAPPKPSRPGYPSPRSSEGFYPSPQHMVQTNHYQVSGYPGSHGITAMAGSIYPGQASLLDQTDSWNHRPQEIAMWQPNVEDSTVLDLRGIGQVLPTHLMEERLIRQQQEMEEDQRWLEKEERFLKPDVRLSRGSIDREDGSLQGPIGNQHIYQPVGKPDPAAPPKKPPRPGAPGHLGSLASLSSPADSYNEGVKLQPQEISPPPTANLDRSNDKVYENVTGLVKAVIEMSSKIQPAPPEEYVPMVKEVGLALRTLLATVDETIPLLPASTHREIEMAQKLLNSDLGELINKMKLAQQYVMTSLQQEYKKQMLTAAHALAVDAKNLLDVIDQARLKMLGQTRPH

[4] = tested on: Fibrinogen (Alexa647-labelled); assay: Alexa647-fibrinogen binding to printed small molecules – biochemical, small-molecule microarray, 635/667 nm fluorescence, artefact control for SMM control-protein annotation, profiling panel (AID 1131); details: fibrinogen-A647 binding fluorescence, higher = more signal;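 note: z-score merges 667 nm fluorescence with per-spot signal-to-noise over triplicate slides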
[5] = target: Follistatin (Homo sapiens) (UniProt P19883); assay: FST protein binding to printed compounds – biochemical, small-molecule microarray, 635/667 nm fluorescence, primary screen (AID 1132); details: 635 nm fluorescence, higher = more signal
Follistatin (Homo sapiens), sequence (P19883 whole entry, looked up): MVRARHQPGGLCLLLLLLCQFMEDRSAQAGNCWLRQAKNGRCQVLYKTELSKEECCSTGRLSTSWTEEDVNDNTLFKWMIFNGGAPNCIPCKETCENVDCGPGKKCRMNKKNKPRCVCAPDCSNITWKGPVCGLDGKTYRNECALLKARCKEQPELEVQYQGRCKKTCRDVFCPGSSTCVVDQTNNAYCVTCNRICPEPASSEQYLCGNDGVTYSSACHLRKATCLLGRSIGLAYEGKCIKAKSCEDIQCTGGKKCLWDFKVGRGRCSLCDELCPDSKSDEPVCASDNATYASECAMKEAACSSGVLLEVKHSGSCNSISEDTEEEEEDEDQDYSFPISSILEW

[6] = target: Fibroblast growth factor 2 (Homo sapiens) (UniProt P09038); assay: basic fibroblast growth factor binding to printed compounds – biochemical, small-molecule microarray, 635/667 nm fluorescence, primary screen (AID 1133); details: FGF2, fluorescence 635/667, higher = more signal
Fibroblast growth factor 2 (Homo sapiens), sequence (P09038 whole entry, looked up): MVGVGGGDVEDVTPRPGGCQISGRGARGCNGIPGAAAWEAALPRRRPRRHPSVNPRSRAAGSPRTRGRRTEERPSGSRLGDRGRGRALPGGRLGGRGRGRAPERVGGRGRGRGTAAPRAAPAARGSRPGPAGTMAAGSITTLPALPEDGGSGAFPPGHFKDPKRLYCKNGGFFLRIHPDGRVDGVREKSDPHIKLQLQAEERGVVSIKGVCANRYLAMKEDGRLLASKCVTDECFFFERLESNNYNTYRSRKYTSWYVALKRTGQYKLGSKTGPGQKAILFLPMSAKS

[7] = JC-1 mitochondrial potential readout, lung cancer cells – cell-based, A549, JC-1 fluorescence, basal, 24 h, 100 nL, profiling panel (AID 1138); details: higher = more signal;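 note: A549 lung adenocarcinoma cells under basal conditions with no added stimulus; test concentration not given here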
Lefty1 = Lefty1 protein binding to printed compounds – biochemical, small-molecule microarray, 635/667 nm fluorescence, primary screen (AID 1139); details: fluorescence 635/667, higher = more signal
[8] = tested on: wheat germ agglutinin (Triticum aestivum), Alexa647-labelled; assay: Alexa647-WGA lectin binding to printed small molecules – biochemical, small-molecule microarray, 635/667 nm fluorescence, artefact control for SMM control-protein annotation, profiling panel (AID 1140); details: WGA-A647 binding, 635 nm fluorescence, higher = more signal;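 note: score merges 667 nm feature emission with signal to noise over triplicate slides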
[9] = target: Luciferin 4-monooxygenase (Photinus pyralis) (UniProt P08659); assay: inhibition of purified Photinus pyralis luciferase – biochemical, luminescence, purified enzyme, 2006 set, primary screen (AID 1141); details: purified firefly luciferase, SteadyGlo luminescence, 30 min; higher = more signal, called active from +8 up or from −8 down;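 note: cell-free assay with purified firefly luciferase at 100 ng per well in PBS; test concentration not given here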
Luciferin 4-monooxygenase (Photinus pyralis), sequence (P08659 whole entry, looked up): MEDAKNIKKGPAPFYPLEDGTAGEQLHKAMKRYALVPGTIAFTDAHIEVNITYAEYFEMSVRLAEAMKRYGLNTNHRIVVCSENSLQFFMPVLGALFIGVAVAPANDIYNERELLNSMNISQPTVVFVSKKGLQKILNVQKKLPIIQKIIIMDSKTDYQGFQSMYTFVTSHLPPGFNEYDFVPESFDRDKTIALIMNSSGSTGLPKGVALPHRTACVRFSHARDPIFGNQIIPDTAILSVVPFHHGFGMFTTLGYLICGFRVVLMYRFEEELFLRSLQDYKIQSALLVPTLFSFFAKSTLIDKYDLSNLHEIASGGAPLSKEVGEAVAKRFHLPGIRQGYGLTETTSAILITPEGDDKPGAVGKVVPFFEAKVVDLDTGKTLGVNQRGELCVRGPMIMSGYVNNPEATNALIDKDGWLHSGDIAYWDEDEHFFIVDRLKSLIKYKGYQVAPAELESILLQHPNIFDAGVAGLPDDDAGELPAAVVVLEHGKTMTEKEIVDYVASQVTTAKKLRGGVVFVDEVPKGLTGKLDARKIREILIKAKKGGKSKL

[10] = tested on: Wnt5a (protein binding on small-molecule microarray); assay: small molecules binding Wnt5a protein – biophysical, small-molecule microarray, 635/667 nm fluorescence, primary screen (AID 1142); details: 635 nm fluorescence, higher = more signal;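 note: fluorescence read at 667 nm with signal to noise per printed feature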
[11] = ATP-based viability of Huh7 replicon cells – cell-based, CellTiter-Glo luminescence, basal, 48 h, cytotoxicity control for HCV replication inhibitor project, primary screen (AID 1143); details: higher = more signal, called active from +8 up or from −8 down;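 note: Huh7 hepatoma cells carrying a hepatitis C replication reporter with no stimulus; test concentration not given here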
[12] = Pseudomonas biofilm growth suppression – PAO1 strain, BacTiter-Glo luminescence, LB-PBS, primary screen (AID 1144); details: P. aeruginosa PAO1 biofilm, 12 h, higher = more signal
[13] = basal CRE-LacZ reporter activity in PC12 – cell-based, unstimulated, primary screen (AID 1145); details: no forskolin, luminescence, 4.5 h, higher = more signal, called active from +8 up or from −8 down
[14] = forskolin-driven CRE-LacZ activity in PC12 – cell-based, CRE-LacZ reporter, forskolin-stimulated, primary screen (AID 1146); details: luminescence, 4.5 h, higher = more signal, called active from +8 up or from −8 down;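 note: PC12 cells with 6xCRE LacZ reporter stimulated by forskolin 10 µM; beta-galactosidase reporter signal reflecting CREB driven transcription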
[15] = target: Streptavidin (Streptomyces avidinii) (UniProt P22629); assay: compounds binding control protein streptavidin – biophysical, small-molecule microarray, 635/667 nm fluorescence, artefact control for SMM compound annotation, primary screen (AID 1147); details: higher = more signal;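 note: signal reflects streptavidin binding to arrayed compounds as a control protein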
Streptavidin (Streptomyces avidinii), sequence (P22629 whole entry, looked up): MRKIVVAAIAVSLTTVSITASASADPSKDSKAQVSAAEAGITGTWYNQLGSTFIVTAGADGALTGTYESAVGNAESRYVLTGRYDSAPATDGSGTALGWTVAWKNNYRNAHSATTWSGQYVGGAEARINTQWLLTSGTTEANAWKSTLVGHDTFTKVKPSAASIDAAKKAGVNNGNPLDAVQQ

[16] = probe aInhba binding on compound microarray – biochemical, small-molecule microarray, 635/667 nm fluorescence, primary screen (AID 1148); details: higher = more signal;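 note: score merges 667nm spot fluorescence with signal-to-noise for antibody binding to printed compounds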
Torsin-1A (Homo sapiens) [17] = target: Torsin-1A (Homo sapiens) (UniProt O14656); assay: TOR1A wild-type binding on microarray – cell lysate, small-molecule microarray, lysate, 635/667 nm, primary screen (AID 1149); details: COS7 hTOR1A-WT lysate, 635 nm fluorescence, higher = more signal
Torsin-1A (Homo sapiens), sequence (O14656 whole entry, looked up): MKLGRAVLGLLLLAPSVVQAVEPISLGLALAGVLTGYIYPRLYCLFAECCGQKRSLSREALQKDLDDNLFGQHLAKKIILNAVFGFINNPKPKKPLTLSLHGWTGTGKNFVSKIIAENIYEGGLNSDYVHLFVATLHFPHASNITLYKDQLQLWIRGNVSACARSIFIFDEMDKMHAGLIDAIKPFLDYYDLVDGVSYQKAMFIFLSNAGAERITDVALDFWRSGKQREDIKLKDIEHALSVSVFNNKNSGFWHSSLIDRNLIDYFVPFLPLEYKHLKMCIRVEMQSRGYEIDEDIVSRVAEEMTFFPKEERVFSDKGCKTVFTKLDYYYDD

Torsin-1A (Homo sapiens) [18] = target: Torsin-1A (Homo sapiens) (UniProt O14656); assay: torsin A mutant lysate binding on microarrays – cell lysate, small-molecule microarray, COS7 lysate, 635/667 nm fluorescence, primary screen (AID 1150); details: COS7 hTOR1A mutant lysate, 635 nm fluorescence, higher = more signal;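 note: score pools 667 nm emission and signal to noise measuring lysate protein binding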
[19] = tested on: Sonic hedgehog protein (Shh); assay: Sonic hedgehog microarray binding compounds – biochemical, small-molecule microarray, 635/667 nm fluorescence, primary screen (AID 1151); details: 635 nm fluorescence, higher = more signal;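 note: Shh protein binding to compounds spotted on small-molecule microarray slides; score combines spot fluorescence intensity with signal-to-noise across triplicate slides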

Row | SMILES | composite z-score [1] | composite z-score [2] | composite z-score [3] | composite z-score [4] | composite z-score [5] | composite z-score [6] | z-score [7] | composite z-score (Lefty1) | composite z-score [8] | z-score [9] | composite z-score [10] | z-score [11] | z-score [12] | z-score [13] | z-score [14] | composite z-score [15] | composite z-score [16] | composite z-score (Torsin-1A (Homo sapiens) [17]) | composite z-score (Torsin-1A (Homo sapiens) [18]) | composite z-score [19]
1 | COCCOC(=O)N1C(=O)[C@@]2(c3cc(C#CC4(O)CCCCCC4)ccc31)[C@H](C(=O)NC[C@H](O)c1ccccc1)[C@H]1C(=O)O[C@H](c3ccccc3)[C@H](c3ccccc3)N1[C@@H]2c1ccc(O)cc1 | 1.39 | 1.18 | 0.392 | 0.721 | 0.37 | 0.774 | 0.139 | 0.439 | 0.721 | -0.474 (inactive) | 0.233 | -0.622 (inactive) | 0.588 (inactive) | 0.342 (inactive) | 0.0418 (inactive) | 0.315 | 0.12 | 0.415 | 0.174 | 1.07
2 | C#CCN(C/C=C/c1ccccc1)[C@H](CO[Si](C)(C)C(C)(C)C)c1ccccc1 | 0.953 | -0.786 | 0.329 | -0.759 | -0.0993 | -0.187 | -2.21 | 0.178 | -0.0631 | 0.43 (inactive) | -0.276 | -0.832 (inactive) | 0.221 (inactive) | -0.0487 (inactive) | -0.626 (inactive) | -0.531 | -0.0719 | -0.805 | -0.239 | 0.0896
3 | COC(=O)c1ccc([C@H](NC(=O)c2ccccc2)[C@]2(C)C[C@H]2C2CCCCC2)cc1 | 0.494 | 1.18 | 0.591 | 0.707 | 0.412 | -0.639 | 0.85 | -0.41 | 1.21 | 1.51 (inactive) | 0.0477 | -1.78 (inactive) | -0.718 (inactive) | 0.394 (inactive) | 1.28 (inactive) | 1.08 | 0.166 | -0.435 | 0.266 | -0.999
4 | CC(C)C[C@H]1NC(=O)[C@@]23C(=O)N[C@@H](Cc4ccccc4)C2[C@H](C)[C@@]2(C)O[C@H]2C3/C=C/C/C=C\CNC(=O)[C@@H]2CCCN2C1=O (stereo not given in full) | -0.17 | -0.0447 | -0.171 | 0.789 | 0.614 | 0.829 | -0.0387 | 0.661 | 0.032 | -0.575 (inactive) | 0.275 | -0.264 (inactive) | 0.341 (inactive) | 0.13 (inactive) | 0.865 (inactive) | -0.362 | -0.0471 | -0.056 | -0.0683 | 1.55
5 | C=CCOC(=O)[C@@H]1[C@H]2C(=O)O[C@H](c3ccccc3)[C@H](c3ccccc3)N2[C@H](c2ccc(OCCOC(=O)[C@H]3C[C@H]4C(=O)NCC(=O)N4[C@H]3c3ccc(O)cc3)cc2)[C@@]12C(=O)Nc1ccc(I)cc12 | 1.24 | 1.19 | 0.701 | 0.732 | 1.27 | 1.39 | -1.1 | 1.06 | 0.665 | -0.483 (inactive) | 0.266 | -0.199 (inactive) | 0.22 (inactive) | -0.394 (inactive) | -0.732 (inactive) | 0.868 | -0.0163 | 1.11 | 0.854 | 1.81
6 | CC(=O)c1ccc(C(O)C2C=CC3C(=O)N(C)C(=O)C3N2NC(=O)OC(C)(C)C)cc1 (stereo not given) | 0.777 | 1.23 | 1.54 | 1.05 | 0.046 | 0.14 | -0.082 | 0.337 | 1.34 | -0.068 (inactive) | 0.468 | 0.847 (inactive) | 0.626 (inactive) | 0.246 (inactive) | 1.51 (inactive) | 1.83 | 0.182 | -0.0551 | 0.548 | -0.0538
7 | C#CCN=C(N)N | 0.468 | 0.611 | -0.0375 | 0.802 | 0.785 | 0.388 | -0.317 | 0.858 | 0.299 | 0.523 (inactive) | 0.0311 | -0.347 (inactive) | 0.214 (inactive) | -0.0247 (inactive) | -0.055 (inactive) | 0.314 | 0.0797 | 1.7 | 0.832 | 0.666
8 | O=C1O[C@H](c2ccccc2)[C@H](c2ccccc2)N2[C@H]1[C@@H](C(=O)N1CCN(c3ncccn3)CC1)[C@]1(C(=O)Nc3ccccc31)[C@H]2c1ccc(O)cc1 | 2.34 | 1.07 | 0.759 | 0.635 | 0.889 | 0.451 | 0.028 | -0.116 | 0.185 | -1.3 (inactive) | 0.186 | -2.48 (inactive) | -0.151 (inactive) | 0.299 (inactive) | -0.682 (inactive) | -0.0699 | 0.0018 | 0.103 | 0.799 | 0.0388
9 | COCCOC(=O)N1C(=O)[C@@]2(c3cc(C#CCNC(N)=O)ccc31)[C@H](C(=O)NC[C@H](O)c1ccccc1)[C@H]1C(=O)O[C@H](c3ccccc3)[C@H](c3ccccc3)N1[C@@H]2c1ccc(OCCO)cc1 | 0.991 | 1.16 | 0.707 | 0.884 | 1.18 | 0.581 | -0.71 | 0.753 | 0.851 | -0.496 (inactive) | 0.0906 | -0.8 (inactive) | -0.297 (inactive) | -0.606 (inactive) | -0.965 (inactive) | 0.516 | -0.192 | 0.131 | 0.219 | 0.783
10 | CN(C)C(=O)[C@@]1(CCS(=O)(=O)c2ccccc2)N=C(c2ccc(OCCCO)cc2)O[C@H]1c1ccccc1N=[N+]=[N-] | 0.838 | 1.25 | 0.601 | 1 | 1.1 | 0.58 | 0.371 | 0.267 | 0.371 | -11 (active) | 1 | -3.2 (inactive) | 1.75 (inactive) | 0.447 (inactive) | -1.37 (inactive) | 1.82 | 0.0569 | 0.155 | 0.797 | -0.337

Reference: PubChem BioAssay
